The source of these data is PubChem BioAssay.

The target of this assay is Streptavidin (Streptomyces avidinii) (UniProt P22629). The assay is described as follows: compounds binding control protein streptavidin – biophysical, small-molecule microarray, 635/667 nm fluorescence, artefact control for SMM compound annotation, primary screen (AID 1147).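 Further: signal reflects streptavidin binding to arrayed compounds as a control protein.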 The following applies: higher = more signal.
Streptavidin (Streptomyces avidinii), sequence (P22629 whole entry, looked up): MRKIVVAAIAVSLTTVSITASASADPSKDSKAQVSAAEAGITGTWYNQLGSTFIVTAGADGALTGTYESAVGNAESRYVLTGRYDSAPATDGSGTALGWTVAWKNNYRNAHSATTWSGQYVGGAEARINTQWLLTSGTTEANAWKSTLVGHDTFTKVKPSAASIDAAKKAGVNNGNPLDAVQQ
As to `COc1ccc([Si](C)(C)[C@@H]2[C@@H](CCO)O[C@]3(C(=O)N(Cc4ccc(NC(C)=O)cc4)c4ccccc43)[C@H]2C)cc1`, the composite z-score is 0.627. Consider `CCCCC(=C=CC[C@H](O)c1ccccc1OCCO)C[C@H](O)COCc1ccccc1`, for which the composite z-score is 0.395. `COC(=O)[C@H]1COC(c2ccc(OCCCO)cc2)=N1` gave a composite z-score of -0.998. In turn, `CC(C)C[C@@H]1NC(=O)[C@H]2C[C@@H](C(=O)NCCCCCCN(C)C)[C@@H](c3cccc(OCCO)c3)N2C1=O` returned a composite z-score of -0.305. `O=C1O[C@@H](c2ccccc2)[C@@H](c2ccccc2)N2[C@@H](c3ccccc3OCCO)[C@]3(C(=O)Nc4ccc(C#CCCO)cc43)[C@@H](C(=O)O)[C@H]12` showed a composite z-score of 0.618. Molecule `CC(C)NC(=O)[C@@]1(C)c2ccccc2C(=O)N(Cc2cc(F)cc(C(F)(F)F)c2)[C@H]1c1ccc(CO)cc1` showed a composite z-score of 0.0926. `O=C1O[C@@H](c2ccccc2)[C@@H](c2ccccc2)N2[C@@H](c3ccc(OCCO)cc3)[C@]3(C(=O)Nc4ccccc43)[C@@H](C(=O)N3CCN(c4ncccn4)CC3)[C@H]12` returned a composite z-score of 0.557. The molecule `CCc1cc2c(nc1CC)CCN(CCC(C)=NOC[C@@H](O)[C@H]1O[C@@H]3OC(C)(C)O[C@@H]3[C@H]1O)C2` showed a composite z-score of 0.18.

As to `C=CC[C@@H]1C=C[C@H](ON=C(C)CCN2CCc3nc(CC)c(CC)cc3C2)[C@@H](CO)O1`, the composite z-score came out at 0.372. `CN(C)CCCNC(=O)[C@@H]1c2ccccc2C(=O)N(Cc2cc(F)cc(C(F)(F)F)c2)[C@H]1c1ccc(CO)cc1` gave a composite z-score of -0.621. For the molecule `O=C1[C@H]2[C@H]3[C@H](O)[C@H](O)CC(=NOC[C@@H](O)COCc4ccco4)[C@H]3CC[C@H]2C(=O)N1c1cccc(Oc2ccccc2)c1`, the composite z-score is -0.393. Turning to `CS(=O)(=O)CCOC(=O)C1=CC(CCCO)=CC(c2cccs2)N(Cc2cccc(OC(F)(F)F)c2)C=C1C(=O)OCCS(C)(=O)=O` (centres undefined), the composite z-score came to 1.25.

Consider `CC(CCC(=O)OC[C@H]1O[C@H](C#Cc2ccccc2)C=C[C@@H]1Oc1ccc(C)cc1)=NO[C@@H](C)c1cn([C@H](CO)Cc2ccccc2)nn1`, for which the composite z-score worked out at 0.258. `COc1ccc(O[C@H]2C=C[C@@H](c3ccccc3)O[C@@H]2COC(=O)CCC(C)=NO[C@@H](C)c2cc(-c3c(C)cc(C)cc3C)no2)cc1` came in with a composite z-score of -0.987. On to `CC(C)[C@@H](OCc1ccccc1)[C@H](C)C=NO[C@H](C)c1cn([C@H](CO)Cc2ccccc2)nn1`, for which the composite z-score was 0.808. `COc1cccc([C@H]2Oc3ccc(OC)cc3C(=NOC(C)CN3CCCc4nc(C)c(C)cc43)[C@@H]2O)c1` (some centres undefined) returned a composite z-score of -0.504. With `O=C1C[C@@H](O)[C@@H](O)[C@@H]2[C@@H]3C(=O)N(C4CCCCC4)C(=O)[C@@H]3CC[C@H]12` the figure was 0.0447; with `COc1ccc([Si](C)(C)[C@H]2[C@H](CC(=O)N3CCC[C@H]3CO)O[C@@]3(C(=O)N(Cc4cccc(N5C(=O)COc6ccccc65)c4)c4ccccc43)[C@@H]2C)cc1`, 0.0527. As to `CC(C)NC(=O)[C@@]1(c2ccc([N+](=O)[O-])cc2)CC(=O)N(CC23CC4CC(CC(C4)C2)C3)[C@@H]1c1ccc(CO)cc1I`, the composite z-score came to 0.131. Regarding `C=CCOC(=O)[C@H]1[C@@H]2C(=O)O[C@@H](c3ccccc3)[C@@H](c3ccccc3)N2[C@@H](c2ccc(OCCOC(=O)[C@H]3C[C@H]4C(=O)N5CCC[C@H]5C(=O)N4[C@H]3c3cccc(OCCO)c3)cc2)[C@]12C(=O)Nc1ccc(I)cc12`, the composite z-score was 2.76. With `CC(C)CN1CCc2nc(-c3ccccc3)c3c(c2CC1)CO[C@@H](C)C3` the figure was -0.2; with `CC(C)OC(=O)C=C1C[C@@H](c2ccc(C#N)cc2)O[C@@H](c2ccc(C#N)cc2)O1`, 0.77. In turn, `C=CC[C@@H]1C=C[C@H](ON=C[C@@H](OC)[C@H](C)C=CCC(=O)OC)[C@@H](CO)O1` displayed a composite z-score of -0.259. `CN1C(=O)C2C(C1=O)C1C=C(CCCO)C2C(c2ccc(CN3CCCC3)cc2)N1C` (centres undefined) registered a composite z-score of -0.383. Take `COCC(=C=CC[C@@H](O)c1ccccc1OCCO)CCO`: the composite z-score is -0.174. For `COCCOC(=O)N1C(=O)[C@@]2(c3cc(C#CCNC(N)=O)ccc31)[C@H](c1ccc(O)cc1)N1[C@H](c3ccccc3)[C@H](c3ccccc3)OC(=O)[C@H]1[C@@H]2C(=O)N1CCCCCCC1`, the composite z-score was determined as 0.445. For `C=C(/C(=C/C[C@H](OC(=O)c1ccncc1)c1ccc(OCCO)cc1)c1cnc2ccccc2c1)C(C)C`, the composite z-score amounted to 1.3.

For `Cc1cc2c(c(=O)o1)[C@H](O)[C@H]1O[C@H]1C2=O`, the composite z-score was found to be 0.0061. On to `COC(=O)[C@@H]1CC[C@H](C)[C@@H](c2ccc(C)cc2)N1C(=O)c1ccc(C=NOC[C@@H](O)COCc2ccco2)cc1`, for which the composite z-score was -1.24.
